Source: PubChem BioAssay (NCI)
Compounds without any hit were thinned out: in the full panel of roughly 83,000, 20% have a hit.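 Cell lines were cultured in 96-well plates, exposed to a single compound concentration, and assessed for percent growth 48 hours later.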 Unmarked numbers belong to inactive results. The source made the active and inactive calls. The calls were made as follows: active = growth percent below 10; inactive = the rest.

Assays:
Assay in all cases: NCI-60 one-dose screen, 48 h (100 = growth as untreated, 0 = no growth, -100 = all killed)
Details in all cases: 10 µM unless noted
[1] = test system: HCT-15 colon
[2] = test system: HT29 colon
[3] = test system: SNB-75 CNS
[4] = test system: SNB-19 CNS
[5] = test system: U251 CNS
[6] = test system: PC-3 prostate
[7] = test system: SK-MEL-5 melanoma
[8] = test system: UACC-62 melanoma
[9] = test system: LOX IMVI melanoma
[10] = test system: SK-MEL-28 melanoma
[11] = test system: SK-MEL-2 melanoma
[12] = test system: EKVX NSCLC
[13] = test system: SN12C renal
[14] = test system: UO-31 renal
[15] = test system: TK-10 renal
[16] = test system: ACHN renal
[17] = test system: CAKI-1 renal
[18] = test system: A498 renal
[19] = test system: CCRF-CEM leukemia
[20] = test system: MOLT-4 leukemia

| Structure (SMILES) | growth [1] | growth [2] | growth [3] | growth [4] | growth [5] | growth [6] | growth [7] | growth [8] | growth [9] | growth [10] | growth [11] | growth [12] | growth [13] | growth [14] | growth [15] | growth [16] | growth [17] | growth [18] | growth [19] | growth [20] |
| --- | --- | --- | --- | --- | --- | --- | --- | --- | --- | --- | --- | --- | --- | --- | --- | --- | --- | --- | --- | --- |
| COC(=O)c1ccc2c(c1)c1c(C)c3cnccc3c(C)c1n2C | -8.77% (active) | -10.9% (active) | 8.05% (active) | -1.59% (active) | -16.5% (active) | 5.43% (active) | -91.3% (active) | -82.3% (active) | -55% (active) | -54.5% (active) | -56.2% (active) | -7.49% (active) | -3.93% (active) | -45.7% (active) | -15.5% (active) | -27.7% (active) | -10.2% (active) | -84.3% (active) | 6.83% (active) | 2.75% (active) |
| Cc1cccc(NC(=O)N/C(N)=N/c2nc3ccccc3s2)c1 | 23% | 11.3% | 4.63% (active) | 42.3% | 28.9% | 34.2% | 23.7% | 33.5% | 34.4% | 63% | 33% | 49.6% | 43.9% | 38.6% | 59% | 38.7% | 25% | -3.86% (active) | 21.4% | 35.7% |
| CC[C@H](Nc1nc(N)nc(C)c1C#N)c1nc2cccc(CN(C)c3ncc(C(=O)NO)cn3)c2c(=O)n1-c1ccccc1 | 42.8% | -18.4% (active) | 29.1% | 11% | -69.6% (active) | 14.6% | -92.2% (active) | -80% (active) | -86.6% (active) | 6.03% (active) | -5.85% (active) | 35.3% | 2.71% (active) | -4.88% (active) | -21.8% (active) | 24% | 18.1% | -40% (active) | 15.3% | 9.84% (active) |
| Cc1cc2oc(/C=C/c3ccccc3)cc(=O)c2c(C)c1Cl | 95.7% | 107% | 116% | 89.8% | 94.3% | 96.7% | 96% | 90.5% | 109% | 94.6% | 103% | 101% | 99.1% | 94.4% | 91.6% | 110% | 84.6% | 142% | 99.2% | 62.6% |
| COc1cc(-c2ccc[nH]2)[nH]c1/C=C1\N=C(C)C(CC(=O)OCC(C)(C)C)=C1C | -78% (active) | -59.9% (active) | -23.8% (active) | -33.3% (active) | -95.6% (active) | -88.3% (active) | -95.7% (active) | -82.6% (active) | -88.3% (active) | -78.2% (active) | -60.4% (active) | -69.3% (active) | -75% (active) | -86.5% (active) | -89.9% (active) | -83.2% (active) | -78.8% (active) | -89.9% (active) | -16.5% (active) | -37% (active) |
| COc1cc(/C=C/C(=O)N2CCN(C(=O)c3cc(OC)c(OC)c(OC)c3)CC2)ccc1OCCCOc1cc2c(cc1OC)C(=O)N1CCC[C@H]1C=N2 | 43.4% | 13.5% | -48.1% (active) | 13.8% | 7.58% (active) | -43% (active) | 2.69% (active) | -90.1% (active) | 1.38% (active) | -47.3% (active) | -42.4% (active) | 8% (active) | 13.9% | -12.8% (active) | 6.61% (active) | 0.236% (active) | 3.12% (active) | -55.8% (active) | -1.17% (active) | 7.57% (active) |
| O=C(O)c1cn(C2CC2)c2cc(N3CCN(C(=O)N4CCOCC4)CC3)c(F)cc2c1=O | 103% | 102% | 98.1% | 105% | 103% | 91.9% | 99.4% | 97.3% | 87.1% | 104% | 103% | 101% | 101% | 79.6% | 93.2% | 100% | 96.5% | 117% | 108% | 117% |
| CS(=O)/C(C#N)=C\C=C\c1cccc(Cl)c1 (stereo not given) | -6.41% (active) | 8.51% (active) | 22.5% | 27.2% | 17.3% | 30.6% | 32.3% | 0.315% (active) | -53.2% (active) | 24.8% | 31.9% | 38.9% | 19.9% | 21.4% | 35% | 3.18% (active) | 20.5% | 12.1% | 2.45% (active) | 7.07% (active) |
| CC1(C)CC[C@]2(CO)CC[C@]3(C)[C@](O)([C@H](O)C[C@@H]4[C@@]5(C)CCCNC(C)(C)[C@@H]5CC[C@]43C)[C@@H]2C1 | 88.5% | 20.6% | 88.7% | 103% | 79.6% | 75.9% | 96.8% | 103% | 87.8% | 100% | 106% | 107% | 90% | 73% | 103% | 108% | 97.5% | 83.6% | 74.6% | 46% |
| Cc1ccc2c(c1)sc1nc(-c3c[nH]c4ccccc34)c(Nc3ccccc3)n12 | 105% | 104% | 89.8% | 94.9% | 106% | 90.4% | 113% | 89.4% | 96.3% | 110% | 109% | 101% | 102% | 77.3% | 114% | 100% | 79.8% | 109% | 107% | 98.7% |
| C=C(C)[C@@H]1CC[C@]2(C(=O)N3CCN(C)CC3)CC[C@]3(C)[C@H](CC[C@@H]4[C@@](C)(CCC(=O)O)[C@H](C(=C)C)CC[C@]43C)[C@@H]12 | 82.5% | 78% | 76% | 93.6% | 79.7% | 55.4% | 82.7% | 71.3% | 92.5% | 99% | 92.2% | 86% | 85.9% | 50.5% | 94.3% | 82.8% | 63.1% | 53% | 70.7% | 61.2% |
| c1ccc2cc(Cn3cc(CSc4nc5ccccc5s4)nn3)ccc2c1 | 107% | 95.7% | 101% | 93.3% | 95.6% | 93.1% | 107% | 84.8% | 98.8% | 102% | 90.6% | 101% | 94.5% | 77.6% | 102% | 99.3% | 83.3% | 97.3% | 97.2% | 96.4% |
| COC(=O)[C@]1(C)CCC[C@]2(C)[C@H]3C[C@@H]4[C@H]5[C@@H]6CC/C(=N\OCC/C(N)=N/O)[C@H]5[C@@]3(CC[C@H]21)CC4(C(C)C)O6 | 36.6% | 74.2% | 66.9% | 89.4% | 68.4% | 47.5% | 73.2% | 58.5% | 69% | 88.9% | 85.8% | 62.5% | 63.4% | 50.1% | 84.9% | 68.4% | 65.1% | 82.4% | 18.9% | 28% |
| CC(=O)c1ccc(-n2cc(CN3CCN(c4cc5c(cc4F)c(=O)c(C(=O)O)cn5C4CC4)CC3)nn2)cc1 | 93.8% | 90.8% | 92.7% | 98.2% | 98.4% | 83.9% | 84.3% | 90.5% | 55.4% | 99.3% | 96.4% | 88.5% | 103% | 63.1% | 103% | 96.7% | 87.8% | 76.7% | 111% | 102% |
| Cc1ccc(-c2csc(NC(=O)CSc3nc(N)cc(N)n3)n2)cc1 | 75.2% | 87.8% | 81.1% | 64.2% | 78.1% | 70.5% | 2.45% (active) | 55.1% | 60.2% | 88.7% | 51.6% | 46.4% | 82.9% | 64.1% | 78.9% | 65.8% | 79% | 66.3% | 50% | 44.4% |
